In PubChem BioAssay (NCI) one finds growth inhibition data, which are given here for 21 molecules.

The panel holds about 79,000 compounds, 15% with a hit somewhere; the sample as a whole holds those more often. Unmarked numbers belong to inactive results. Activity calls are given as the source filed them. Rule as the data show it: active = growth inhibition above about 70%; inactive = the rest.

A short description of assay [1]: NCI Yeast Anticancer Drug Screen. Data for the rad50 strain (AID 155).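 Also: 0% = growth of vehicle-only cultures of the same strain.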 Particulars: S. cerevisiae rad50 strain growth inhibition; at 50.0 µM; active compounds read high. The method in brief:
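DNA repair mutant yeast, compound exposure, growth read-out; inhibition is taken relative to vehicle.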

Assay [2] in a line: NCI Yeast Anticancer Drug Screen. Data for the mec2-1 strain (AID 157). Particulars: S. cerevisiae mec2-1 strain, at 50.0 µM, active compounds read high. The method in brief:
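mec2-1 yeast strain, carrying an alteration in DNA damage repair or cell cycle control, was exposed to compounds; growth inhibition was measured relative to vehicle-treated controls.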

Assay [3] can be described thus: NCI Yeast Anticancer Drug Screen. Data for the sgs1 mgt1 strain (AID 161).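 Also: 0% = growth of cultures given vehicle only.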 The following applies: S. cerevisiae sgs1 mgt1 strain, at 50.0 µM, active compounds read high. The method in brief:
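Growth of a repair-deficient yeast mutant was monitored after compound treatment and expressed as inhibition relative to vehicle-treated cultures.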

Assay [4] is described as follows: NCI Yeast Anticancer Drug Screen. Data for the cln2 rad14 strain (AID 165).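 Also: 0% = growth equal to vehicle treated cultures.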 Particulars: S. cerevisiae cln2 rad14 strain, at 50.0 µM, active compounds read high. The method in brief: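 Yeast carrying cln2 and rad14 alterations (cell cycle control and DNA damage repair) were exposed to compounds. Growth inhibition was measured against vehicle-treated controls.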
The nature of assay [5]: NCI Yeast Anticancer Drug Screen. Data for the bub3 strain (AID 167). Particulars: S. cerevisiae bub3 mutant strain, at 50.0 µM, active compounds read high. The method in brief:
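In this screen, a yeast mutant lacking normal mitotic checkpoint function is challenged with compound. Relative growth versus vehicle gives the inhibition value.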

The nature of assay [6]: NCI Yeast Anticancer Drug Screen. Data for the mlh1 rad18 strain (AID 175). The following applies: S. cerevisiae mlh1 rad18 strain growth inhibition; at 50.0 µM; active compounds read high. The method in brief: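 Growth inhibition of the yeast strain was measured after compound exposure and expressed relative to vehicle-treated controls. The strain carries defined defects in DNA damage repair.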

Consider `CN(C)C(=O)NO`, for which the growth inhibition was -32% in assay [1]; -26.1% in assay [2]; -11.8% in assay [3]; -19.8% in assay [4]; -3.3% in assay [5]; -28.4% in assay [6].
As for `CCc1cc(CCC(=O)Nc2ccccc2[N+](=O)[O-])[nH]c(=S)n1`, the growth inhibition in assay [1] was -10.6%; in assay [2] it was -20.8%; in assay [3], 11.3%; in assay [4], 12%; in assay [5], -14.3%; in assay [6], -11.2%.
As to `Nc1nc(-c2ccc(-c3ccccc3)cc2)cc(=O)[nH]1`, the growth inhibition is 0.25% in assay [1]; 27.6% in assay [2]; -4.8% in assay [3]; -8.25% in assay [4]; 7.5% in assay [5]; -25.8% in assay [6].
Regarding `CSc1nnc(N(C(C)C)C(C)C)c2nc[nH]c12`, the growth inhibition was 9.65% in assay [1]; 11.8% in assay [2]; 16.1% in assay [3]; 47.5% in assay [4]; 14.7% in assay [5]; 4.2% in assay [6].
`C=C(C)COC(OCC(=C)C)C(C)C`: the growth inhibition is 26.4% in assay [1]; 3.05% in assay [2]; 3.45% in assay [3]; 9.35% in assay [4]; 22.2% in assay [5]; 12.2% in assay [6].
On to `COC(=O)c1cc(C)c2c3ccccc3n(C)c2c1C(=O)OC`, for which the growth inhibition in assay [1] is 19.6%; in assay [2] it was -0.4%; in assay [3] it was -8.9%; in assay [4] it was -1.5%; in assay [5], -9.9%; in assay [6] it was -13.5%.
With `CCOC(=O)c1cnc(N(C)C)nc1SC(=N)N`, the growth inhibition was -15.2% in assay [1]; -0.7% in assay [2]; -24.4% in assay [3]; -53.9% in assay [4]; -7.5% in assay [5]; -18.6% in assay [6].
In the case of `c1ccc(O[Si](Oc2ccccc2)(Oc2ccccc2)Oc2ccccc2)cc1`, the growth inhibition was 5.65% in assay [1]; -18.7% in assay [2]; 5.5% in assay [3]; 5.1% in assay [4]; -7.3% in assay [5]; 6.05% in assay [6].
For `CC1(C)CCc2cc3c(cc2O1)OC(C)(C)CC3=O`, the growth inhibition in assay [1] is 9.05%; in assay [2], 8.75%; in assay [3], -15.9%; in assay [4], 22.4%; in assay [5], -1.45%; in assay [6], -17.4%.
As for `COC(=O)C1=C(C(=O)OC)P2(C)(C)OC(c3ccccc3)CN2C1(c1ccccc1)c1ccccc1` (stereo unspecified), the growth inhibition is 18% in assay [1]; 9.15% in assay [2]; -2.4% in assay [3]; -80% in assay [4]; 0.3% in assay [5]; 40.9% in assay [6].
Regarding `C[N+](C)([O-])CCNC(=O)c1cccc2cc3ccccc3nc12`, the growth inhibition in assay [1] was -9.8%; in assay [2] it was -8.9%; in assay [3], -23.5%; in assay [4] it was 4.3%; in assay [5], 10.2%; in assay [6] it was -46%.
Consider `O=C1C2C(Cl)C(Cl)C(Cl)C(Cl)C2C(=O)N1NC1CCC([N+](=O)[O-])CC1[N+](=O)[O-]` (stereo unspecified), for which the growth inhibition was -22.9% in assay [1]; -16.4% in assay [2]; -18.5% in assay [3]; 17.4% in assay [4]; 2.5% in assay [5]; 10.1% in assay [6].
With `O=[N+]([O-])c1ccc(F)c(Cl)c1`, the growth inhibition in assay [1] was -10.7%; in assay [2], -25.1%; in assay [3], -1.6%; in assay [4] it was 4.55%; in assay [5] it was 9.3%; in assay [6] it was -7.25%.
Regarding `Nc1ncnc2c1ncn2C1C=COC(CO)C1O` (stereo unspecified), the growth inhibition is 4.95% in assay [1]; 1.05% in assay [2]; -6.5% in assay [3]; 2.5% in assay [4]; -28.5% in assay [5]; 20.4% in assay [6].
Turning to `Cc1c(Cl)ccc([N+](=O)[O-])c1Cl`, the growth inhibition in assay [1] was 10.7%; in assay [2], -6.85%; in assay [3], -3.35%; in assay [4], 18.3%; in assay [5] it was 14.8%; in assay [6], 29.4%.
For the molecule `CC(=O)OCC1OC(SC2=NC(=O)CS2)C(OC(C)=O)C(OC(C)=O)C1OC(C)=O` (stereo unspecified), the growth inhibition is 3.3% in assay [1]; -1.8% in assay [2]; 1.45% in assay [3]; -6.6% in assay [4]; -8.85% in assay [5]; 17.4% in assay [6].
Take `COC1(OC)C[C@H](C)[C@@]23O[C@]24c2cc(O)c5c(c2N[C@H]3C#C/C=C\C#C[C@]14O)C(=O)c1ccccc1C5=O`: the growth inhibition was 87.7% (active) in assay [1]; 87.2% (active) in assay [2]; 88.8% (active) in assay [3]; 88% (active) in assay [4]; 89.3% (active) in assay [5]; 90.8% (active) in assay [6].
On to `CC(C)(C)C1CCC(O)(CSc2ccccc2)CC1` (stereo unspecified), for which the growth inhibition in assay [1] is 6.7%; in assay [2], 1.45%; in assay [3] it was -1.75%; in assay [4] it was -1.75%; in assay [5], -6.7%; in assay [6], -10.6%.
As for `COc1cccc(N2C(=O)[C@H]3[C@H]4CC(C(C)(C)C)CC[C@H]4c4c([nH]c5ccccc45)[C@H]3C2=O)c1` (stereo partly specified), the growth inhibition was 1.65% in assay [1]; -18.9% in assay [2]; 8.25% in assay [3]; 31.7% in assay [4]; -9.4% in assay [5]; -2.4% in assay [6].
As for `CN1N=Nc2ccccc2C1(O)c1ccccc1` (stereo unspecified), the growth inhibition in assay [1] was 8.7%; in assay [2], -3.05%; in assay [3], 0.25%; in assay [4], -18.6%; in assay [5], -11.9%; in assay [6], 6.9%.
For the molecule `O=S(=O)(c1ccc(Cl)cc1)N1CCN(S(=O)(=O)c2ccc(Cl)cc2)C1`, the growth inhibition in assay [1] is 2.05%; in assay [2] it was 8.1%; in assay [3], -14.3%; in assay [4], -21.6%; in assay [5], -0.05%; in assay [6], 15.6%.
